# Target: PRPF8 (UniProt Q6P2Q9)
# Test: cross-linking mass spectrometry
# Conditions: DSBSO, in cells or nuclear extract, not told apart
# Sequence of USP39, Q53GS9 (Q53GS9 whole entry): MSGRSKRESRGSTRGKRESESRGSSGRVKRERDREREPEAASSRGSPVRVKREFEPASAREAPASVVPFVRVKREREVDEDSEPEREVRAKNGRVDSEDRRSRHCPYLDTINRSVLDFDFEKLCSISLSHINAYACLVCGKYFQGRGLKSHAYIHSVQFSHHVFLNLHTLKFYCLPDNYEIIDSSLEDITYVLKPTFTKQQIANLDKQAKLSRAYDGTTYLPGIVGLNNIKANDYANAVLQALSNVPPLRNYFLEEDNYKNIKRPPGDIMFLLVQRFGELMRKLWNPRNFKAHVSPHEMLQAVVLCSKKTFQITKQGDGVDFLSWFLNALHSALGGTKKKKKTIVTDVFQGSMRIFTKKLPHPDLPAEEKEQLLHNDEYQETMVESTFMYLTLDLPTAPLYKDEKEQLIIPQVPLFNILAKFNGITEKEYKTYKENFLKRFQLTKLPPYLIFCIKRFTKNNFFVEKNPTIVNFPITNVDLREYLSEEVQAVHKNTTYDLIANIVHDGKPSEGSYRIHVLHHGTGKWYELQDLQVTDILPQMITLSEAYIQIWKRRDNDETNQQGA
# Sequence of EFTUD2, Q15029 (Q15029 whole entry): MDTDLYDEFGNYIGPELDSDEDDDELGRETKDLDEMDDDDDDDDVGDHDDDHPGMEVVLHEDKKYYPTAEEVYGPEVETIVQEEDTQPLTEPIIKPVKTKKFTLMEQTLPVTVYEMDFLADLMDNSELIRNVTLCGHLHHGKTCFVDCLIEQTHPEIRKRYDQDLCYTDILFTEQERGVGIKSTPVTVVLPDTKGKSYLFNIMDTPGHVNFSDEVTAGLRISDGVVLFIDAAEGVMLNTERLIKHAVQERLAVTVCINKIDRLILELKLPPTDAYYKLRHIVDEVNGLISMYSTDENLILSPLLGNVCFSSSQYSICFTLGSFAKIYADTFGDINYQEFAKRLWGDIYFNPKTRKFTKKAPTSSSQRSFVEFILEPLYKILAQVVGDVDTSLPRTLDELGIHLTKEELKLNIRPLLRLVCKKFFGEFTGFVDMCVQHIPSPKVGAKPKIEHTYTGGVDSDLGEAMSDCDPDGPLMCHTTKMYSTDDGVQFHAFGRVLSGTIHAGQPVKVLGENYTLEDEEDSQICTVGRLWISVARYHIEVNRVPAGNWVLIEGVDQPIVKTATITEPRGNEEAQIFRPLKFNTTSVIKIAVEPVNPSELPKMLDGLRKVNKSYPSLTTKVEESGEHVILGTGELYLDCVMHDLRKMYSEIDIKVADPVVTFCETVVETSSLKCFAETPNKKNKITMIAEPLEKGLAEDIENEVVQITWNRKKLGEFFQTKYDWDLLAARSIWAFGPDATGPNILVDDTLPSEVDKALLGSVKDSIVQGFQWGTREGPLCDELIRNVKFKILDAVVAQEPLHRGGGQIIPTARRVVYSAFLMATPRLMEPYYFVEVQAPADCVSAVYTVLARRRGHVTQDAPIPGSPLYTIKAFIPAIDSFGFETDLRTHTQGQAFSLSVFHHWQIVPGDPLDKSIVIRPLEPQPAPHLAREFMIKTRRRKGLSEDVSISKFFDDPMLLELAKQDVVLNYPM
# Sequence of PLRG1, O43660 (O43660 whole entry): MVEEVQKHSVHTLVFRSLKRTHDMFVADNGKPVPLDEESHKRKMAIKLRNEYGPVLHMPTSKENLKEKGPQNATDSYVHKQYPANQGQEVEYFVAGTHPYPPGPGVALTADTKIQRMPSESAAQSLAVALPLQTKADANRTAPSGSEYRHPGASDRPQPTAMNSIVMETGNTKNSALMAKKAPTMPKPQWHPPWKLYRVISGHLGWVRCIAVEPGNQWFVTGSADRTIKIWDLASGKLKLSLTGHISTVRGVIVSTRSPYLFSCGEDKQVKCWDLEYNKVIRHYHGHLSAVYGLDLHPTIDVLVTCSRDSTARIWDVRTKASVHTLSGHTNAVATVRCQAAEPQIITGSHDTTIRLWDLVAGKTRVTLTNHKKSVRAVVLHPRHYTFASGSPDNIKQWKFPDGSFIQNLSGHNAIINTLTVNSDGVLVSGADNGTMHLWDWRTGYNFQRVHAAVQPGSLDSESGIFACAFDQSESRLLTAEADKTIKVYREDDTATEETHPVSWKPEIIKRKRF
row,Substance,cross-linked residues
1,"PLRG1, O43660",K320 - K666
2,"USP39, Q53GS9",K508 - K983
3,"EFTUD2, Q15029",K405 - K218

# Reference: publication PMC12350791
